# Records with an inconclusive call do not appear. More than one record can exist for a structure, and the calls need not agree. The source made the active and inactive calls. Rule for the calls, unless noted: active = hit-call score of the fitted dose curve at least 0.9, where 1 is the maximum; inactive = score below 0.9.
# Key:
# [1] = STM_H9_OrnithineISnorm_perc: Stemina devTOX quickPredict H9 human embryonic stem cell (hESC)-based Assay for Ornithine (ORN) Metabolite Biomarker, Normalized (AID 2283712);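 note: ornithine released into spent medium during last day measured by mass spectrometry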
# Procedure, shortened: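 Ornithine in spent medium from the last 24 h of a 72 h exposure, deproteinised and quantified by UPLC-HRMS against an isotope-labelled internal standard, expressed relative to 0.1% DMSO. Pluripotent H9 cells; compound refreshed every 24 h.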
# [2] = STM_H9_CystineISnorm_perc: Stemina devTOX quickPredict H9 human embryonic stem cell (hESC)-based Assay for Cystine (CYSS) Metabolite Biomarker, Normalized (AID 2283713)
# Procedure, shortened: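 Cystine in spent media from the last 24 h of a 72 h H9 hESC exposure (daily re-dosing), measured by UPLC-HRMS. Values normalized to isotopic internal standard, then to 0.1% DMSO; viability via CellTiter-Fluor.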
# [3] = CEETOX_H295R_MTT_cell_viability: Viability Assessment in the CeeTox HT-H295R MTT Assay (AID 2283718);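 for AC50: curve fitted both ways so AC50 may mark viability loss or gain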
# Procedure, shortened: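 Human H295R adrenal cells, prestimulated 48 h with 10 uM forskolin, were exposed 48 h to chemicals in 0.1% DMSO. Viability was measured in the same wells by MTT (0.5 mg/ml, 4 h, 37 C), absorbance 570/650 nm, as percent of controls.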
# [4] = Tanguay_ZF_120hpf_ActivityScore_legacy: (Legacy) Oregon State University Tanguay Lab 120 Hour Post-fertilization zebrafish Assay Score for Activity (AID 2283742; active = hit-call score of the fitted dose curve at least 0.9, where 1 is the maximum;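 for AC50: dechorionated Tropical 5D wild-type zebrafish embryos held singly per well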)
# Procedure, shortened: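 Dechorionated 5D embryos, one per well, static exposure 6–120 hpf, 28C, sealed and dark; final DMSO 0.64% (vol/vol). Brightfield binary scoring of mortality plus 18 endpoints; gain-of-signal fit versus DMSO baseline.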
# [5] = system: zebrafish Androgen Receptor (AR), gene 100005148; experiment: ATG_zfAR_XSP1: Attagene TRANS-FACTORIAL Multi-Species (XSP1) HepG2 Assay for zebrafish Androgen Receptor (AR) (AID 2283771; active = hit-call score of the fitted dose curve at least 0.9, where 1 is the maximum)
# Procedure, shortened: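 Gain-of-signal versus DMSO was measured as reporter transcripts quantified by RT-PCR, fluorescent labelling and capillary electrophoresis after 24 h chemical exposure. The cells were HepG2 expressing a chimeric zebrafish AR-GAL4, co-stimulated with 3 nM 6-alpha-fluorotestosterone.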
# [6] = molecular target: Luciferin 4-monooxygenase (Photinus pyralis) (UniProt P08659); experiment: CCTE_Simmons_QuantiLum_inhib_2: CCTE's Firefly Luciferase Inhibition Assay, Simmons Lab (AID 2283767; active = hit-call score of the fitted dose curve at least 0.9, where 1 is the maximum)
# Procedure, shortened: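 Eight test concentrations, 5 nM up to 87.5 uM final, preincubated 30min at 37C in the dark with purified luciferase (0.5% DMSO final). Detection reagent (150uM D-luciferin, 147uM dATP, 75uM CoA, pH 7.8) injected per well before kinetic luminescence read; three replicates.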
# [7] = read-out: xenobiotic metabolism (CYP1A1), CYP1A1 (gene 1543); experiment: CLD_CYP1A1_48hr: CellzDirect (CLD) Gene Expression Assay for xenobiotic metabolism (CYP1A1) at 48 hours (AID 2283705; active = hit-call score of the fitted dose curve at least 0.9, where 1 is the maximum)
# Procedure, shortened: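 CYP1A1 transcript measured by quantitative nuclease protection (chemiluminescent) 48 h after two daily treatments of human hepatocyte cultures, versus 0.2% DMSO. Morphology-based cytotoxicity flags accompany data; two donor preparations used.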
# [8] = read-out: organic anion transporter (SLCO1B1), SLCO1B1 (gene 10599); experiment: CLD_SLCO1B1_48hr: CellzDirect (CLD) Gene Expression Assay for organic anion transporter (SLCO1B1) at 48 hours (AID 2283707; active = hit-call score of the fitted dose curve at least 0.9, where 1 is the maximum)
# Procedure, shortened: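 SLCO1B1 transcript quantified by qNPA with chemiluminescent readout after 48 h of once-daily chemical exposure. Cultured human primary hepatocytes came from two donors, with 0.2% DMSO vehicle; positive-direction fitting against DMSO, cytotoxicity flagged by morphology.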
# [9] = read-out: alkyl and aryl transferase (GSTA2), GSTA2 (gene 2939); experiment: CLD_GSTA2_48hr: CellzDirect (CLD) Gene Expression Assay for alkyl and aryl transferase (GSTA2) at 48 hours (AID 2283708; active = hit-call score of the fitted dose curve at least 0.9, where 1 is the maximum;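 note: active means mRNA induction above DMSO vehicle baseline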)
# Procedure, shortened: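 GSTA2 mRNA quantified by qNPA chemiluminescence in human primary hepatocyte lysates after 48 h of daily fresh chemical dosing. Increases fitted against 0.2% DMSO vehicle baseline; cytotoxicity from morphology annotated yes/no.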
# [10] = read-out: glucuronosyltransferase (UGT1A1), UGT1A1 (gene 54658); experiment: CLD_UGT1A1_48hr: CellzDirect (CLD) Gene Expression Assay for glucuronosyltransferase (UGT1A1) at 48 hours (AID 2283709; active = hit-call score of the fitted dose curve at least 0.9, where 1 is the maximum;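 note: actives increase expression relative to DMSO so potency refers to induction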)
# Procedure, shortened: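 Quantitative nuclease protection assay (chemiluminescent) for UGT1A1 mRNA at 48 h in human hepatocyte cultures from two donors, redosed daily with fresh solutions. Induction fitted relative to 0.2% DMSO; phase-contrast morphology annotated cytotoxicity.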
# [11] = read-out: sulfotransferase (SULT2A), SULT2A1 (gene 6822); experiment: CLD_SULT2A_48hr: CellzDirect (CLD) Gene Expression Assay for sulfotransferase (SULT2A) at 48 hours (AID 2283710; active = hit-call score of the fitted dose curve at least 0.9, where 1 is the maximum;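 note: hits raise SULT2A1 transcript above the 0.2% DMSO vehicle baseline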)
# Procedure, shortened: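 SULT2A1 transcript measured by qNPA chemiluminescence in human primary hepatocyte cultures after 48 h, with fresh dosing solutions on two consecutive days; gain-of-signal fitting against 0.2% DMSO vehicle; cytotoxicity annotated from phase-contrast morphology.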
# [12] = read-out: Glyceraldehyde-3-phosphate dehydrogenase (Homo sapiens) (UniProt P04406); experiment: CLD_GAPDH_48hr: CellzDirect (CLD) Gene Expression Assay for Baseline Control (Glyceraldehyde 3-phosphate dehydrogenase) at 48 hours (AID 2283706; active = hit-call score of the fitted dose curve at least 0.9, where 1 is the maximum;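 note: active means higher GAPDH mRNA than DMSO vehicle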)
# Procedure, shortened: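 GAPDH baseline-control readout: qNPA chemiluminescent mRNA quantitation in human liver primary cells 48 h after daily dosing on two consecutive days, vehicle 0.2% DMSO; gain of signal fitted against DMSO, cytotoxicity flagged by phase-contrast morphology.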
# Sequence of Luciferin 4-monooxygenase (Photinus pyralis) (P08659 whole entry, looked up): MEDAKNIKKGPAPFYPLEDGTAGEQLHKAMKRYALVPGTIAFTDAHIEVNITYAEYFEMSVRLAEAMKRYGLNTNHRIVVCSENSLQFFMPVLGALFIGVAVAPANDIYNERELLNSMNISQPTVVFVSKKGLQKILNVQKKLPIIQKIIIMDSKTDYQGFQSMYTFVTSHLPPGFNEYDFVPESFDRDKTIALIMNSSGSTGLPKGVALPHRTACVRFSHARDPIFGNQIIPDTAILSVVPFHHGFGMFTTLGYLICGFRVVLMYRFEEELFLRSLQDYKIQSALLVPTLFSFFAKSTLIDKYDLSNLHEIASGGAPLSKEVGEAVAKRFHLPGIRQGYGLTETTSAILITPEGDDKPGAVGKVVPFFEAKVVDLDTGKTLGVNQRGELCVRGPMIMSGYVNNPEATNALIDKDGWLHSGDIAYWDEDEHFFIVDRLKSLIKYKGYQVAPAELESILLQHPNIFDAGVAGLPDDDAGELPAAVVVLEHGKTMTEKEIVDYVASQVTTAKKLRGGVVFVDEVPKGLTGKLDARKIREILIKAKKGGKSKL
# Sequence of Glyceraldehyde-3-phosphate dehydrogenase (Homo sapiens) (P04406 whole entry, looked up): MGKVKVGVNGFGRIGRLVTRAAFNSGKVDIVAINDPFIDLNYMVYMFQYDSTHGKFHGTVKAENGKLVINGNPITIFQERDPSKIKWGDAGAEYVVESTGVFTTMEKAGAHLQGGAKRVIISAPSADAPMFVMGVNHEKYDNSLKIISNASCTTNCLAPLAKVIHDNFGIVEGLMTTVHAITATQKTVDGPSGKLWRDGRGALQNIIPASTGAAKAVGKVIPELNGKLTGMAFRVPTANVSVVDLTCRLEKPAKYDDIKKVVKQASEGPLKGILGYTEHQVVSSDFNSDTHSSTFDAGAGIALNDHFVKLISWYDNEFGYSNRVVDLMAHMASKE
structure (smiles),measurement,setting,value
Clc1ccc(C(c2ccccc2Cl)C(Cl)(Cl)Cl)cc1 (configuration not stated),AC50,[1],79.3 µM (active)
same,AC50,[2],54.5 µM (active)
same,outcome,[3],inactive
same,outcome,[4],inactive
same,outcome,[5],inactive
CCCCCCCCCC[N+](C)(C)CCCCCCCCCC,AC50,[1],1.82 µM (active)
same,AC50,[2],2.44 µM (active)
same,AC50,[4],39.7 µM (active)
same,outcome,[6],inactive
Cc1cccc(C)c1N,outcome,[3],inactive
same,outcome,[4],inactive
C=CC(N)=O,outcome,[1],inactive
same,outcome,[2],inactive
same,outcome,[3],inactive
same,outcome,[4],inactive
Clc1ccc(C(Cl)(Cl)Cl)cc1,AC50,[1],94.7 µM (active)
same,AC50,[2],77.8 µM (active)
same,outcome,[4],inactive
same,outcome,[6],inactive
CCOCCOC(C)=O,outcome,[1],inactive
same,outcome,[2],inactive
same,outcome,[3],inactive
same,outcome,[4],inactive
CCCCCCOC(=O)c1ccccc1C(=O)OCCCCCC,outcome,[1],inactive
same,outcome,[2],inactive
same,AC50,[3],25.5 µM (active)
same,outcome,[3],inactive
same,outcome,[4],inactive
O=NN(c1ccccc1)c1ccccc1,outcome,[1],inactive
same,outcome,[2],inactive
same,outcome,[4],inactive
CCC(C)(CC)c1cc(NC(=O)c2c(OC)cccc2OC)on1,AC50,[7],3.98 µM (active)
same,outcome,[8],inactive
same,outcome,[9],inactive
same,AC50,[10],0.498 µM (active)
same,AC50,[11],3.78 µM (active)
same,AC50,[3],43 µM (active)
same,outcome,[4],inactive
Cc1cc2c3c(c1)C(c1ccccc1)=N[C@@H](NC(=O)c1ccncc1)C(=O)N3CC2,outcome,[3],inactive
same,outcome,[4],inactive
CO/C=C(/C(=O)OC)c1ccccc1COc1cccc(C(F)(F)F)n1,AC50,[1],0.0992 µM (active)
same,outcome,[2],inactive
same,AC50,[4],28.7 µM (active)
C1CC2OC2CC1C1CO1 (configuration not stated),AC50,[1],79.3 µM (active)
same,AC50,[2],47 µM (active)
same,outcome,[4],inactive
ClC1=C(Cl)[C@]2(Cl)[C@@H]3[C@H]4C[C@H]([C@@H]5O[C@H]45)[C@@H]3[C@@]1(Cl)C2(Cl)Cl,AC50,[1],60.9 µM (active)
same,AC50,[2],78.7 µM (active)
same,AC50,[3],4.96 µM (active)
Oc1ccc(Cl)cc1Cl,outcome,[3],inactive
same,outcome,[4],inactive
NS(=O)(=O)C(F)(F)C(F)(F)C(F)(F)C(F)(F)C(F)(F)C(F)(F)C(F)(F)C(F)(F)F,outcome,[3],inactive
same,AC50,[4],38 µM (active)
CC1=C2C[C@H]3[C@@H](CC=C4C[C@@H](O)CC[C@@]43C)[C@@H]2CC[C@]12O[C@@H]1C[C@H](C)CN[C@H]1[C@H]2C,outcome,[1],inactive
same,outcome,[2],inactive
same,outcome,[3],inactive
same,AC50,[4],44.8 µM (active)
Cc1ccccc1CO[C@@H]1C[C@@]2(C(C)C)CC[C@]1(C)O2,outcome,[7],inactive
same,outcome,[12],inactive
same,outcome,[9],inactive
same,AC50,[10],7.69 µM (active)
same,outcome,[11],inactive
same,outcome,[3],inactive
same,outcome,[4],inactive
same,outcome,[6],inactive
CC#Cc1cc(C)nc(Nc2ccccc2)n1,outcome,[3],inactive
same,outcome,[4],inactive

# Source: PubChem BioAssay (EPA / NIEHS)
